Screen size: about 1,300 compounds; about 380 (29%) were called active. Inconclusive results (about 37%) are left out. Calls come from the whole dose curve; as a rule, active = well fitted inhibition curve with a large enough effect; inconclusive = small, poorly fitted or top-dose-only effect; inactive = flat fitted curve, though single readings scatter. Some of the results follow.
These molecules were tested against Thyrotropin receptor (Homo sapiens) (UniProt P16473) (assay: qHTS for antagonists of the Thyroid Stimulation Hormone Receptor: Hit Validation in Primary Screen). Details: TSHR-expressing cells, cAMP antagonist mode; series mostly up to 58 µM.
Outline: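 TSHR-expressing cells were pretreated with compound, then stimulated with TSH at EC80 (4nM final) for 2 hours at 37 deg C. Cellular cAMP measured by competitive HTRF (anti-cAMP cryptate, cAMP-d2) after 30 min at room temperature.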
Note: nearly all actives have a fitted effect of over 80% in size.
Potency is the fitted concentration of half-maximal effect.

Sequence of Thyrotropin receptor (Homo sapiens) (P16473 whole entry, looked up): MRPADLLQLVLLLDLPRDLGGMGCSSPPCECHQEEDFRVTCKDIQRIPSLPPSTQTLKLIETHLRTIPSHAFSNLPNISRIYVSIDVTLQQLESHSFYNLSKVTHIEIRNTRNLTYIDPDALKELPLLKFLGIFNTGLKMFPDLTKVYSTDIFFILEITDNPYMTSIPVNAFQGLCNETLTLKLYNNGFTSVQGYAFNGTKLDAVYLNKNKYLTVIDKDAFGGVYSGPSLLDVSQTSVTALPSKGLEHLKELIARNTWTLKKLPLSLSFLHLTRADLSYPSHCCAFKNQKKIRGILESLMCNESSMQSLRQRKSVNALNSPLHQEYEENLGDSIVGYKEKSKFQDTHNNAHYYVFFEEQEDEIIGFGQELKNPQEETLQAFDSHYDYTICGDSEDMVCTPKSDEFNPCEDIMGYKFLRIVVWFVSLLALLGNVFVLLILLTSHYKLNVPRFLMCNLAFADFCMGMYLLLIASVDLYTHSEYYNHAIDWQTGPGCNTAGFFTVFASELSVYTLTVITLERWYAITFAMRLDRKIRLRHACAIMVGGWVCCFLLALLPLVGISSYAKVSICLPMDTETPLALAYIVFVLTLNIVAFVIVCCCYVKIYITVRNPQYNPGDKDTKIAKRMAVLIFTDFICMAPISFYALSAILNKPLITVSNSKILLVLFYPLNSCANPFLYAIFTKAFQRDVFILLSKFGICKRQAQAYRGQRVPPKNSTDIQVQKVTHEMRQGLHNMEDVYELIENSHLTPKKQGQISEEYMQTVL

Potency, inactive:
CC(NC(=O)c1cc(=O)[nH]c2ccccc12)c1ccc(F)cc1F (configuration not stated)
O=C1CSc2nc3ccccc3n21
Cc1ccc(NC(=O)Cn2ncc3c([nH]c4ccccc43)c2=O)cc1Cl
O=C(Nc1cccc2ccccc12)c1ccccc1
COc1ccc(Nc2ccc([N+](=O)[O-])c3nonc23)c(OC)c1
COc1cccc(OC)c1C(=O)Nc1sc2c(c1C#N)CCC2
Fc1cccc(Cl)c1CNCc1cccnc1
NS(=O)(=O)c1ccc(CNC(=O)CCS(=O)(=O)Cc2ccccc2)cc1
CCOCCCNC(=O)C(NC(=O)c1ccc(=O)[nH]c1)c1ccc(Cl)cc1 (configuration not stated)
Nc1ccc(C(=O)NC2CCSc3ccccc32)cc1[N+](=O)[O-] (configuration not stated)
Cc1ccc(NC(=O)CCc2nnc3ccc(NCc4ccco4)nn23)nc1
CS(=O)(=O)Cc1ccc(C(=O)Nc2cccc(-c3nc4ccccc4[nH]3)c2)cc1
CC1=N/C(=C\c2ccc([N+](=O)[O-])cc2)C(=O)N1c1ccc(Cl)cc1
O=C(NCCc1ccccc1)c1cc2ccccc2oc1=O
CCN(C(=O)c1cc2c(=O)n3ccccc3nc2n1C)C1CCCCC1
O=C(N/N=C/c1ccc[nH]1)c1sc2ccccc2c1Cl
CCS(=O)(=O)c1ccc(C(=O)Nc2ccccc2)c(Cl)c1Cl
Cc1cccc(OC2CCN(Cc3nc(CC4CC4)no3)CC2)c1
O=C(CSc1ccc2nnc(CCNC(=O)c3ccccc3)n2n1)NCc1ccc(F)cc1
CN(C)c1ccc(NC(=O)Oc2ccccc2)cc1
CC1(C)CC(=O)c2c(nc3ccccc3c2N)C1
CCOC(=O)N1CCN(C(=O)c2ccc(NS(=O)(=O)c3ccc(C)cc3)cc2)CC1
O=c1c2nncn2c2cccnc2n1CCNc1ncc(C(F)(F)F)cc1Cl
c1ccc(C(c2nnnn2Cc2ccco2)N2CCN(c3nc4ccccc4s3)CC2)cc1 (configuration not stated)
CCSc1ncc(Cl)c(C(=O)Nc2ccccc2OC)n1
Cc1onc(-c2c(Cl)cccc2Cl)c1C(=O)N1CCc2ccccc2C1
Cc1ccc(-n2nc3c(=O)n(C(C)C(=O)NC4CC4)nc(C)c3c2C)cc1 (configuration not stated)
Cc1cc(C)n2nc(SCC(=O)Nc3ccccc3C)nc2n1
COc1ccccc1NC(=O)NNC(=O)CCN1CCOCC1
Cc1ccc(NC(=O)c2cccc(OCc3c(C)noc3C)c2)cc1S(=O)(=O)Nc1ccccc1Cl
CCOc1cc(NC(=O)C2CC2)c(OCC)cc1NC(=O)c1cccc(F)c1
CCN(C(=O)CSc1nnc(CNc2cccc(OC)c2)n1C1CCCCC1)C1CCS(=O)(=O)C1 (configuration not stated)
COc1ccc(-n2nnnc2SCC(=O)NC2CCCC2)cc1OC
CCCC(=O)Nc1nnc(CCc2ccccc2)s1
Cc1cc(C)cc(OC(C)C(=O)NCCCn2ccnc2)c1 (configuration not stated)
Cc1cccc(C)c1NC(=O)N1CCC(C(=O)c2ccc(F)cc2)CC1
CSCCCNC(=O)c1ccc(OC2CCN(C(=O)c3cccnc3)CC2)cc1

Potency, active:
Cc1cc(C(=O)CSc2nc3ccccc3[nH]2)c(C)n1CC1CCCO1 (configuration not stated) 21.3 µM
O=C(O)c1ccc(NC2=C(Cl)C(=O)c3ccccc3C2=O)cc1 30.1 µM
COc1cccc(CN(C)C(=O)c2ccc(OCC(=O)Nc3cccc(C(F)(F)F)c3)c(OC)c2)c1 23.9 µM
O=[N+]([O-])c1ccc(N=Nc2c(Cl)cc(O)cc2Cl)cc1 1.51 µM
CCS(=O)(=O)c1ncc(Cl)c(C(=O)Nc2ccc(S(=O)(=O)N(C)c3ccccc3)cc2)n1 19 µM
Nc1ccccc1N=Cc1ccc(-c2cccc(Cl)c2)o1 37.9 µM
CC(C)CC(=O)NC(NC(=S)Nc1sc2c(c1C#N)CCCC2)C(Cl)(Cl)Cl (configuration not stated) 23.9 µM
CC(C)Oc1ccc(C(=O)Nc2ccc(Cl)c(S(=O)(=O)Nc3ccc(Cl)cc3)c2)cc1 21.3 µM
O=C1C(SCCO)=C(SCCO)C(=O)c2ccccc21 3.38 µM
CN1/C(=C/C(=O)c2nc(S(C)(=O)=O)ncc2Cl)C(C)(C)c2ccccc21 21.3 µM
Cc1c(Cl)sn(-c2ccc(Cl)cc2)c1=O 26.9 µM
COc1ccc(/C=C2\CC/C(=C\c3ccc(OC)c(OC)c3)C2=O)cc1OC 19 µM
CCC1CCCCN1S(=O)(=O)c1ccc(NC(=O)c2nc(S(C)(=O)=O)ncc2Cl)cc1 (configuration not stated) 9.53 µM
Cc1cc2c(NCCc3ccccc3)ncnc2s1 23.9 µM
COc1cc(C(C)=O)ccc1OCC(=O)Nc1ccc(C)c(S(=O)(=O)N2CCCCCC2)c1 19 µM
COc1cccc(CN(C)C(=O)c2ccc(Oc3ccccc3)cc2)c1OC 37.9 µM
CCCCn1c(NC(=O)c2ccccc2Cl)c(C#N)c2nc3ccccc3nc21 15.1 µM
COc1ccc(CCNC2=C(Cl)C(=O)N(CCc3ccc(OC)c(OC)c3)C2=O)cc1OC 21.3 µM
Cc1c(Nc2cc(Cl)c3nonc3c2[N+](=O)[O-])c(=O)n(-c2ccccc2)n1C 26.9 µM
CCCCc1c(C)nc2nc(SCc3ccc(Cl)cc3)[nH]n2c1=O 21.3 µM
O=C(O)c1ccccc1NS(=O)(=O)c1cccc(-n2sc3ccccc3c2=O)c1 23.9 µM
O=[N+]([O-])c1ccc(Sc2cccc[n+]2[O-])c2nonc12 8.49 µM
COc1ccc2cc(/C=C3\SC(=S)NC3=O)c(N3CCOCC3)nc2c1 3.38 µM
CN(C)c1ccc(/C=C/c2ccc3c4ccccc4ccc3[n+]2-c2ccccc2)cc1 23.9 µM
Cc1cc(=O)[nH]c(SCC(=O)Nc2ccc(Br)cc2)c1C#N 7.57 µM
CCc1cc2c(NCc3ccccc3)nc(C)nc2s1 23.9 µM
COc1cc(NC(=O)c2cc3ccccc3cc2O)c(OC)cc1Cl 10.7 µM
O=[N+]([O-])c1ccc(NC(=S)NCCc2ccc(F)cc2)cc1 9.53 µM
CC(NC(=O)/C(C#N)=C/c1ccc([N+](=O)[O-])o1)c1ccccc1 (configuration not stated) 30.1 µM
C=CC(C)(C)c1c2occc2c(O)c2ccc(=O)oc12 16.9 µM
